# Assay results reported in PubChem BioAssay (NCI).
# The panel holds about 83,000 compounds, 20% with a hit somewhere; the sample as a whole holds those more often.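 A percent growth of 40 corresponds to 60% growth inhibition; 0 means no net growth; -100 means all cells died. Active threshold: below 10.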 A number with no mark means an inactive call. Activity calls are given as the source filed them.
# System: SK-OV-3 ovarian
# Experiment: NCI-60 one-dose screen, 48 h (100 = growth as untreated, 0 = no growth, -100 = all killed)
# Settings: 10 µM unless noted
# Procedure: Growth inhibition of the SK-OV-3 human tumor cell line is measured as a screen for anti-cancer activity. Cells are grown in 96 well plates and exposed to the test compound for 48 hours. Compounds are tested at a single concentration, which is 10^-5 M for most compounds. The reported endpoint is percent growth (GI% or GIPRCNT), where numbers from 0 - 100% represent growth inhibition, and numbers from -100% - 0 represent cell death. For example, a value of 40 represents 60% growth inhibition. A value of 0 means no net growth occurred over the course of the experiment. A value of -40 indicates 40% of cells at the beginning of the experiment died by the end of the experiment. A value of -100 means all cells are dead at the end of the experiment.
# NCI-60 Human Tumor Cell Lines Screen was performed using the standard one-dose NCI protocol, which is described in more detail at https://dtp.cancer.gov/discovery_development/nci-60/default.htm.
# Compounds with GIPRCNT values below 10 were considered active. Activity score was based on GIPRCNT using the following formula: […]
# Score is 0 for GIPRCNT values of 100 or above, 50 for GIPRCNT values of 0, and 100 for GIPRCNT values of -100.
row,Structure (SMILES),growth
1,COc1cccc(NC(=O)c2cccc(-c3cc(=O)c4c(OC)c(OC)c(OC)cc4o3)c2)c1,109%
2,Cn1c(COC(=O)NCCc2ccccn2)nc2c(N3CCOCC3)nc(Cl)nc21,90.3%
3,O=C(Cc1ccc(/C=C/C(=O)c2ncc[nH]2)cc1)Nc1ccc(C(F)(F)F)cc1,73.3%
4,BrC(Br)(Br)c1cnc2ccccc2n1,69.4%
5,O=C(NCCN1CCOCC1)OCc1nc2nc(Cl)nc(N3CCOCC3)c2[nH]1,30.7%
6,COc1c(Cl)cc(Cl)c2ccc(C=C3C(=O)NC(=S)NC3=O)nc12,106%
7,C(=C\c1n(Cc2ccc3ccccc3c2)c(-c2ccccc2)c(-c2ccccc2)[n+]1Cc1ccc2ccccc2c1)/c1ccccc1,-60.1% (active)
8,COc1cc(-c2nc3occn3c2-c2ccnc(NCCNS(=O)(=O)c3ccc(Cl)cc3)n2)ccc1F,67.3%
9,COc1ccc(/C=C/C(=O)c2ccc(OC)c(OC)c2)cc1O,104%
10,C=C1C(=O)O[C@H]2[C@H]1CC/C(COC(=O)NCCc1c[nH]c3ccc(Cl)cc13)=C\CC[C@@]1(C)O[C@@H]21,96.4%
11,COc1ccc(C(O)c2cc3c(N)c(C(=O)Nc4ccc(Cl)cc4)sc3nc2C)cc1 (stereo not given),32.1%
12,CN1C2CCC1CN(c1cnc(C(=O)Nc3cc(F)cc4cccnc34)cn1)C2,81.9%
13,COc1cc(NCCN(CC(C)C)C2CCCC2)c2ncccc2c1,97.7%
14,CC1(c2ccccc2)NC(=O)N(CC(=O)Nc2cccc(I)c2)C1=O (stereo not given),87.5%
15,N#Cc1c(NC(=O)c2cccc(Br)c2)sc2c1CCCC2,85.2%
16,NC(=S)N/N=C/c1ccc(OC(=O)COc2cc(Cl)c(Cl)cc2Cl)cn1,99.5%
17,C=CCn1c(SCC(=O)Nc2ccc(C(=O)/C=C/c3cc(OC)c(OC)c(OC)c3)cc2)nnc1-c1cc(OC)c(OC)c(OC)c1,76.5%
18,CCOC(=O)c1ccc(Nc2ccnc(SCC(=O)c3ccc(C#N)cc3)n2)cc1,101%
19,Cc1ccc(-c2c(Br)c(OC(=O)CO[C@@H]3C[C@H](C)CC[C@H]3C(C)C)c(-c3ccc(C)cc3C)c(Br)c2OC(=O)CO[C@H]2C[C@@H](C)CC[C@@H]2C(C)C)c(C)c1,94.9%
20,COc1cccc(CCC(=O)c2cc3c(N)c(C(=O)Nc4cccc(Cl)c4C)sc3nc2C)c1,32.4%

row,Structure (SMILES),growth
1,CC(C)Sc1nc(NN)c(C#N)c(-c2ccccc2)n1,108%
2,CC1(C)NCCC[C@]2(C)[C@H]3CC=C4[C@@H]5C[C@@](C)(CO)CC[C@]5(C)CC[C@@]4(C)[C@]3(C)CC[C@@H]12,93.1%
3,COc1ccc(C(O)c2cc3c(N)c(C(=O)Nc4ccccc4)sc3nc2C)cc1 (stereo not given),-9.84% (active)
4,COc1cc(NCC(O)CN(CC(C)C)CC(C)C)c2nc(C)ccc2c1 (stereo not given),75.2%
5,COc1ccc(/C(=C\c2ccccc2)C(=O)O)cc1OC,105%
6,Cc1ccc(O)c(C(=O)O)c1,106%
7,CC(=O)c1c(-c2ccc(OC(F)(F)F)cc2)nc2ccccn12,97.6%
8,O=C1Nc2ccccc2/C1=N/c1nc(-c2ccc(Cl)cc2)cs1,57.8%
9,C#Cc1cccc(NC(=O)Nc2ccc(NC(=O)CCl)cc2)c1,-86.7% [8.25 µM] (active)
10,CCNC(=O)c1[nH]cc(-c2ccc(OC)cc2)c1-c1cc(OC)cc(OC)c1,145%
11,Clc1nc(Cl)c2ncn(CCOCCn3cnc4c(Cl)nc(Cl)nc43)c2n1,-98.3% (active)
12,O=C(Nc1ccc2ncnc(Nc3ccc(Oc4cccc(F)c4)c(Cl)c3)c2c1)c1ccc(CN2CCOCC2)cc1,18.5%
13,COc1ccc(NS(=O)(=O)c2ccc(C)cc2)c([N+](=O)[O-])c1,105%
14,O=C(N/N=C/c1cccnc1)c1ccccc1Nc1cccc(C(F)(F)F)c1,80.3%
15,N#Cc1ccc(-c2ccc3c(c2)NC(=O)/C3=C\c2ccc[nH]2)cc1,62.6%
16,CCOC(=O)C1CC(=O)c2cc(OC)c(OC)cc2C1 (stereo not given),106%
17,Cc1ccc(C(c2c(O)c3cc(Br)ccc3[nH]c2=O)c2c(O)c3cc(Br)ccc3[nH]c2=O)cc1,86.1%
18,COc1cc2nc(-c3ccc(C(F)(F)F)cc3)cc(OCCN3CCCC3)c2cc1OC,86.3%
19,CCCOc1nc(SCCC)nc2c1cnn2-c1ccccc1,106%
20,c1ccc(-c2nn(-c3ccccc3)[n+](-c3cccc4ccccc34)n2)cc1,66.3%
